According to paper PMC11006913:

What was measured:
Experiment in all cases: PBM; 200 nM protein, PBS
Settings in all cases: dsDNA, one strand shown
HOXB9 [1] = molecular target: HOXB9 (Homo sapiens, UniProt P17482 171-250, T197M)
HOXB9 [2] = molecular target: HOXB9 (Homo sapiens, UniProt P17482 171-250)
HOXB9 [3] = molecular target: HOXB9 (Homo sapiens, UniProt P17482 171-250, R186Q)
HOXA2 [4] = molecular target: HOXA2 (Homo sapiens, UniProt O43364 129-215, R185T)
HOXA2 [5] = molecular target: HOXA2 (Homo sapiens, UniProt O43364 129-215, R185K)
HOXA2 [6] = molecular target: HOXA2 (Homo sapiens, UniProt O43364 129-215, Y150S)
HOXA2 [7] = molecular target: HOXA2 (Homo sapiens, UniProt O43364 129-215)
Chain of HOXA2 (Homo sapiens, UniProt O43364 129-215) (O43364 129-215): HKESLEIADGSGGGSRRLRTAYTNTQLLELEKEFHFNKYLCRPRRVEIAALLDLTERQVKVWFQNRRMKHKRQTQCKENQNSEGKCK

Chain of HOXB9 (Homo sapiens, UniProt P17482 171-250, T197M) (P17482 171-250 T197M): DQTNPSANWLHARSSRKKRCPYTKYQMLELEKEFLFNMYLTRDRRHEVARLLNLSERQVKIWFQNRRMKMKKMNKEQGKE
Chain of HOXA2 (Homo sapiens, UniProt O43364 129-215, R185T) (O43364 129-215 R185T): as the sequence (O43364 129-215) above, with R57T counted along it
Chain of HOXA2 (Homo sapiens, UniProt O43364 129-215, Y150S) (O43364 129-215 Y150S): as the sequence (O43364 129-215) above, with Y22S counted along it
Chain of HOXB9 (Homo sapiens, UniProt P17482 171-250, R186Q) (P17482 171-250 R186Q): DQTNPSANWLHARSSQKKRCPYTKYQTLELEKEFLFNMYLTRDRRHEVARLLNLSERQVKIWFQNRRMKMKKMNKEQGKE
Chain of HOXA2 (Homo sapiens, UniProt O43364 129-215, R185K) (O43364 129-215 R185K): as the sequence (O43364 129-215) above, with R57K counted along it
Chain of HOXB9 (Homo sapiens, UniProt P17482 171-250) (P17482 171-250): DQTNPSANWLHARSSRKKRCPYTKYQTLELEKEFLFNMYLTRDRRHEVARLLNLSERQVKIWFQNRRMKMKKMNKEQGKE

Sequence | binding signal (HOXB9 [1]) | binding signal (HOXB9 [2]) | binding signal (HOXB9 [3]) | binding signal (HOXA2 [4]) | binding signal (HOXA2 [5]) | binding signal (HOXA2 [6]) | binding signal (HOXA2 [7])
CCCGATGC | 8.47 upbm affinity estimate (log intensity, higher = more binding, comparable within an allelic series) | 8.13 upbm affinity estimate (log intensity, higher = more binding, comparable within an allelic series) | 8.19 upbm affinity estimate (log intensity, higher = more binding, comparable within an allelic series) | – | – | – | –
ATAAAATA | 9.86 upbm affinity estimate (log intensity, higher = more binding, comparable within an allelic series) | 11.8 upbm affinity estimate (log intensity, higher = more binding, comparable within an allelic series) | 11.4 upbm affinity estimate (log intensity, higher = more binding, comparable within an allelic series) | – | – | – | –
CCCAGGCC | 8.39 upbm affinity estimate (log intensity, higher = more binding, comparable within an allelic series) | 8.27 upbm affinity estimate (log intensity, higher = more binding, comparable within an allelic series) | 8.29 upbm affinity estimate (log intensity, higher = more binding, comparable within an allelic series) | – | – | – | –
CGTGAAGC | 8.57 upbm affinity estimate (log intensity, higher = more binding, comparable within an allelic series) | 8.56 upbm affinity estimate (log intensity, higher = more binding, comparable within an allelic series) | 8.45 upbm affinity estimate (log intensity, higher = more binding, comparable within an allelic series) | – | – | – | –
CCTAGCCG | 8.53 upbm affinity estimate (log intensity, higher = more binding, comparable within an allelic series) | 8.64 upbm affinity estimate (log intensity, higher = more binding, comparable within an allelic series) | 8.65 upbm affinity estimate (log intensity, higher = more binding, comparable within an allelic series) | – | – | – | –
CGCGCCCC | 8.45 upbm affinity estimate (log intensity, higher = more binding, comparable within an allelic series) | 8.02 upbm affinity estimate (log intensity, higher = more binding, comparable within an allelic series) | 8.34 upbm affinity estimate (log intensity, higher = more binding, comparable within an allelic series) | 7.42 upbm affinity estimate (log intensity, higher = more binding, comparable within an allelic series) | 10.1 upbm affinity estimate (log intensity, higher = more binding, comparable within an allelic series) | 10.2 upbm affinity estimate (log intensity, higher = more binding, comparable within an allelic series) | 7.21 upbm affinity estimate (log intensity, higher = more binding, comparable within an allelic series)
CTTGGCGC | 8.47 upbm affinity estimate (log intensity, higher = more binding, comparable within an allelic series) | 8.24 upbm affinity estimate (log intensity, higher = more binding, comparable within an allelic series) | 8.21 upbm affinity estimate (log intensity, higher = more binding, comparable within an allelic series) | – | – | – | –
ACCGGCCA | 8.45 upbm affinity estimate (log intensity, higher = more binding, comparable within an allelic series) | 8.55 upbm affinity estimate (log intensity, higher = more binding, comparable within an allelic series) | 8.63 upbm affinity estimate (log intensity, higher = more binding, comparable within an allelic series) | – | – | – | –
CACGCCTC | 8.36 upbm affinity estimate (log intensity, higher = more binding, comparable within an allelic series) | 8.42 upbm affinity estimate (log intensity, higher = more binding, comparable within an allelic series) | 8.39 upbm affinity estimate (log intensity, higher = more binding, comparable within an allelic series) | – | – | – | –
CCGTGAGG | 8.4 upbm affinity estimate (log intensity, higher = more binding, comparable within an allelic series) | 8.23 upbm affinity estimate (log intensity, higher = more binding, comparable within an allelic series) | 8.2 upbm affinity estimate (log intensity, higher = more binding, comparable within an allelic series) | – | – | – | –
CCCCTCGA | 8.73 upbm affinity estimate (log intensity, higher = more binding, comparable within an allelic series) | 8.55 upbm affinity estimate (log intensity, higher = more binding, comparable within an allelic series) | 8.57 upbm affinity estimate (log intensity, higher = more binding, comparable within an allelic series) | – | – | – | –
TATAAATA | 9.81 upbm affinity estimate (log intensity, higher = more binding, comparable within an allelic series) | 11.2 upbm affinity estimate (log intensity, higher = more binding, comparable within an allelic series) | 10.8 upbm affinity estimate (log intensity, higher = more binding, comparable within an allelic series) | – | – | – | –
GCGCGGCA | 8.49 upbm affinity estimate (log intensity, higher = more binding, comparable within an allelic series) | 8.54 upbm affinity estimate (log intensity, higher = more binding, comparable within an allelic series) | 8.56 upbm affinity estimate (log intensity, higher = more binding, comparable within an allelic series) | 7.06 upbm affinity estimate (log intensity, higher = more binding, comparable within an allelic series) | 10.3 upbm affinity estimate (log intensity, higher = more binding, comparable within an allelic series) | 10.4 upbm affinity estimate (log intensity, higher = more binding, comparable within an allelic series) | 6.94 upbm affinity estimate (log intensity, higher = more binding, comparable within an allelic series)
GGCTCCGA | 8.49 upbm affinity estimate (log intensity, higher = more binding, comparable within an allelic series) | 8.4 upbm affinity estimate (log intensity, higher = more binding, comparable within an allelic series) | 8.41 upbm affinity estimate (log intensity, higher = more binding, comparable within an allelic series) | – | – | – | –
CTTGGGCC | 8.42 upbm affinity estimate (log intensity, higher = more binding, comparable within an allelic series) | 8.37 upbm affinity estimate (log intensity, higher = more binding, comparable within an allelic series) | 8.33 upbm affinity estimate (log intensity, higher = more binding, comparable within an allelic series) | – | – | – | –
AAGTTATC | 9.1 upbm affinity estimate (log intensity, higher = more binding, comparable within an allelic series) | 9.66 upbm affinity estimate (log intensity, higher = more binding, comparable within an allelic series) | – | – | – | – | –
CGTCCGAC | 8.56 upbm affinity estimate (log intensity, higher = more binding, comparable within an allelic series) | 8.39 upbm affinity estimate (log intensity, higher = more binding, comparable within an allelic series) | 8.45 upbm affinity estimate (log intensity, higher = more binding, comparable within an allelic series) | – | – | – | –
CTGCCGGC | 8.63 upbm affinity estimate (log intensity, higher = more binding, comparable within an allelic series) | 8.65 upbm affinity estimate (log intensity, higher = more binding, comparable within an allelic series) | 8.68 upbm affinity estimate (log intensity, higher = more binding, comparable within an allelic series) | – | – | – | –
CTCGACCA | 8.44 upbm affinity estimate (log intensity, higher = more binding, comparable within an allelic series) | 8.28 upbm affinity estimate (log intensity, higher = more binding, comparable within an allelic series) | 8.38 upbm affinity estimate (log intensity, higher = more binding, comparable within an allelic series) | – | – | – | –
CGCCGGAC | 8.48 upbm affinity estimate (log intensity, higher = more binding, comparable within an allelic series) | 8.46 upbm affinity estimate (log intensity, higher = more binding, comparable within an allelic series) | 8.52 upbm affinity estimate (log intensity, higher = more binding, comparable within an allelic series) | 7.23 upbm affinity estimate (log intensity, higher = more binding, comparable within an allelic series) | 10.4 upbm affinity estimate (log intensity, higher = more binding, comparable within an allelic series) | 10.4 upbm affinity estimate (log intensity, higher = more binding, comparable within an allelic series) | 7.32 upbm affinity estimate (log intensity, higher = more binding, comparable within an allelic series)
